# FECH block = blocks human mitochondrial ferrochelatase activity; P22830; purified FECH, Ni-mesoporphyrin absorbance 550 nm; calls only at 10 µM (by protocol); 3.3% of 20,000 active; AID 1671448;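 active means enzyme reaction rate more than 3 SD below the solvent-only control wells on the same plate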;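 further: lower slope than DMSO wells means FECH inhibition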
# Target sequence (P22830 whole entry, looked up): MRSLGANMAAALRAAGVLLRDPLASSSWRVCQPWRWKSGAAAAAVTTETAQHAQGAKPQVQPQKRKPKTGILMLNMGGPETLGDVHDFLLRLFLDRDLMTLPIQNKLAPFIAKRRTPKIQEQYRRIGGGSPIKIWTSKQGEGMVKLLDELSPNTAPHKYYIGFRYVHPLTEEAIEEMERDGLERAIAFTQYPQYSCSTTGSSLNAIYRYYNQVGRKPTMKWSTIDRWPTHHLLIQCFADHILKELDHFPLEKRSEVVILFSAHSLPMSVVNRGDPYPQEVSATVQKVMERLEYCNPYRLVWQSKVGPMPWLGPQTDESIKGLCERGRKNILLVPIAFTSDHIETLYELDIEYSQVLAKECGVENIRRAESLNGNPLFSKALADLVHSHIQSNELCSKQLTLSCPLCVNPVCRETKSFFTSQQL
# Calls only; – = inactive; + = active, no number. This excerpt belongs to a sample that is enriched for hits.
SMILES,FECH block
Cc1nnc(SCC(=O)NCCc2csc(-c3cccnc3)n2)s1,–
CC(C)c1cc(C(=O)N2CCC3(CC2)c2ccccc2[C@@H](N)[C@@H]3O)cs1,–
Cc1noc(C)c1CCn1c(=O)c2cnc(-c3cccs3)nc2n(C)c1=O,–
CC(=O)Nc1ccc(-c2nc(-c3ccc4c(c3)Sc3ccccc3C(=O)N4C)no2)cc1,–
O=c1cc(CNc2ccc(F)cc2)nc2nc(NCc3ccc(F)cc3)[nH]n12,–
CCCc1cc(=O)n2[nH]c(CNc3ccccc3C)nc2n1,+
O=C(NC1CCc2ccccc21)c1nc[nH]c1C(=O)NCc1ccccn1 (stereo not given),+
CCOc1ccc(C(=O)N(C)CCOc2ccc(C)cc2Cl)o1,–
Cc1ccccc1NCc1cc(=O)n2[nH]c(-c3ccccc3C)nc2n1,+
O=C(CN1CCN(Cc2ccc(F)cc2Cl)S1(=O)=O)NCc1ccccc1,+
Cc1ccc(C)c(CN2CCCN(CC(=O)NC3CCCC3)S2(=O)=O)c1,–
O=C1CC(c2cccnc2N2CCOCC2)c2cnn(Cc3ccncc3)c2N1 (stereo not given),–
CCc1c(C)nc2ncnn2c1Sc1ccc(NC(=O)c2c(OC)cccc2OC)cc1,–
Cc1ccc(Cn2c(CNC(=O)Cc3cccs3)nc3cccnc32)cc1,–
c1cncc(NCCCNc2nc(-c3ccncc3)nc3c2CCNC3)c1,–
CCc1nc2nc3c(c(=O)n2[nH]1)CCC3,–
CCOc1ccc(CC(=O)Nc2cc(C)nn2-c2ncnc3c2cnn3-c2ccc(Cl)cc2)cc1,+
CCN(CC)S(=O)(=O)c1cc(N2C(=O)CCS2(=O)=O)ccc1C,–
CC(C)c1ccc(S(=O)(=O)NCc2nc3cccnc3n2C2CCCCC2)cc1,–
CCOc1ccc(NC(=O)CN2CCCN(Cc3cc(C)ccc3C)S2(=O)=O)cc1,+
CCOc1ccccc1-c1nc(Cn2c(=O)c3cnc(-c4ccc(C)cc4)nc3n(C)c2=O)c(C)o1,–
NS(=O)(=O)c1ccccc1NC(=O)NCc1ccc(F)cc1,+
CCc1cc(Sc2ccccc2NC(=O)c2cc(OC)cc(OC)c2)n2nc(C)nc2n1,–
COc1cc(Cl)cc(C(=O)N2CC3(CCNCC3)CC2C(=O)O)c1 (stereo not given),–
O=C(O)c1cnc(N2CC[C@@H](N3CCCCCC3)[C@H](O)C2)c(Cl)c1,–
SMILES,FECH block
O=C(Nc1nc2n(n1)C(c1ccc(F)cc1)C=C(c1ccccc1)N2)c1ccccc1 (stereo not given),+
CCCNCc1cc(=O)n2[nH]c(-c3ccc(C(C)(C)C)cc3)nc2n1,–
COc1cc2c(c(OC)c1)C(c1c(C)nn(C(C)(C)C)c1C)CC(=O)N2 (stereo not given),–
CC(C)Cn1c(CNS(=O)(=O)c2ccc(Cl)cc2)nc2cccnc21,–
CC(=O)Nc1ccc(S(=O)(=O)N2CCN(c3nc(C)cc(N4CCOCC4)n3)CC2)cc1,–
CN(CCNC(=O)C1CCCN1c1nnc(N2CCCC2=O)s1)C1CCCCC1 (stereo not given),–
CCN(CC)S(=O)(=O)N1CCC(C(=O)Nc2ccc3nc(CCc4ccccc4)[nH]c3c2)CC1,+
CCCc1nc(C(=O)N2CCCC3(C2)C(=O)N(C)c2ccccc23)cs1 (stereo not given),–
O=C(Nc1nc2n(n1)C(c1ccccc1Cl)C=C(c1ccc(Cl)cc1)N2)c1ccco1 (stereo not given),+
CCC/C=C/c1ccc(NC2CC2)nn1,–
COc1ccccc1CNS(=O)(=O)c1cc(N2C(=O)CCS2(=O)=O)ccc1OC,–
CCOC(=O)C1CCCN(S(=O)(=O)c2cc(N3C(=O)CCS3(=O)=O)ccc2C)C1 (stereo not given),+
CC(C)C(NCC(=O)NCc1ccccc1F)c1ccccn1 (stereo not given),–
Cc1ccc(N2C(=O)CCS2(=O)=O)cc1S(=O)(=O)N1CCN(c2ccccc2)CC1,–
O=C(CN1CCCN(Cc2ccccc2)S1(=O)=O)NCc1ccc(Cl)cc1,–
Cc1ccc(NC(=O)CN2CCN(Cc3cccc(Cl)c3)S2(=O)=O)cc1,+
Cc1cc(C)c(CN2CCN(Cc3ccccc3C)S2(=O)=O)c(C)c1,–
COc1cc(OC)c(NC(=O)CN2CCN(Cc3ccccc3F)S2(=O)=O)cc1Cl,–
COc1ccc(CNc2nc3nc(CNc4cccc(Cl)c4)cc(=O)n3[nH]2)cc1,–
O=C(CN1c2ccc(F)cc2-c2ccccc2S1(=O)=O)NCCCn1ccnc1,–
O=C(NCCn1c(-c2ccncc2)nc2cccnc21)Nc1ccc(Br)cc1F,–
NS(=O)(=O)c1ccc(NC(=O)c2cc(-c3ccccc3)on2)cc1,–
CC(C)c1nccc(CN2CCCC(Cn3ccnc3)C2)n1 (stereo not given),–
COc1ccc(N2C(=O)CCS2(=O)=O)cc1S(=O)(=O)NCCc1ccccc1,–
COc1ccc(-c2cc(C(=O)NCc3ccc(F)cc3)[nH]n2)cc1S(N)(=O)=O,–
SMILES,FECH block
CCOCc1nccc(-c2cc(C(=O)O)ccn2)n1,+
CCc1csc(CNC(=O)c2cc(C3CC3)[nH]n2)n1,–
CCCc1c(C)nc2ncnn2c1Sc1ccc(NC(=O)c2cc(OC)c(OC)c(OC)c2)cc1,–
C=CCn1cc(CN(C)C(C)CC(=O)NC)c(C)n1 (stereo not given),–
Cc1ccc(N(Cc2nc3nc(C)cc(C)n3n2)S(=O)(=O)c2ccc(Cl)cc2)cc1,+
c1ccc(CC2CCN(c3nc(Nc4ccccc4)c4cnn(-c5ccccc5)c4n3)CC2)cc1,–
CC1=NN(CC(=O)N(C)CCC(C)(C)O)CC1,–
COC(=O)c1cc2ccsc2n1CC(=O)Nc1c(C)cccc1C,–
CCOc1ccccc1-c1nccn1-c1cnc2ccccc2c1,–
Cc1ccc(-c2cc(C(=O)NCCc3ccc(S(N)(=O)=O)cc3)no2)cc1,–
COc1ccc(Cl)cc1NCc1cc(=O)n2[nH]c(NCc3ccccc3)nc2n1,–
CC(C)c1ccc2c(c1)-c1ccccc1S(=O)(=O)N2CC(=O)NCc1ccccn1,+
O=C(c1cccc(=O)[nH]1)N(Cc1ccsc1)CC1CCCO1 (stereo not given),–
CCN(C1CCS(=O)(=O)C1)S(=O)(=O)c1cc(N2C(=O)CCS2(=O)=O)ccc1C (stereo not given),+
Cc1c(S(=O)(=O)N2CCN(c3cc(-c4ccc(F)cc4)ncn3)CC2)cnn1C(F)F,–
Cc1ccc(Nc2cc(C)nc(Nc3ccc(NC(=O)c4ccccc4)cc3)n2)cc1,–
CC(C)CCNC(=O)c1[nH]cnc1C(=O)NC(c1ccccc1)c1ccccc1,–
NS(=O)(=O)c1ccc(NC(=O)c2nn(-c3cccc(Cl)c3)ccc2=O)cc1,–
Cc1ccccc1-c1ncc(-c2nccn2-c2ccc3n[nH]nc3c2)cn1,–
C=Cc1ccc(Cn2c(=O)c3cnc(-c4ccc(C)cc4)nc3n(C)c2=O)cc1,–
CCc1ccc(-c2noc3c(=O)n(CCC(=O)Nc4ccc(S(N)(=O)=O)cc4)cnc23)cc1,–
O=C(CN1c2ccc(Br)cc2-c2ccccc2S1(=O)=O)NCCC1=CCCCC1,+
Cc1cccc(N2CCN(C(=O)Cn3c(=O)c4cnc(-c5ccccc5)nc4n(C)c3=O)CC2C)c1 (stereo not given),–
COc1ccccc1N1CCN(Cc2nc(C)n3ccccc23)C(C)C1 (stereo not given),–
COc1ccc(CNc2nc3nc(CNc4ccc(F)cc4)cc(=O)n3[nH]2)cc1,+
SMILES,FECH block
Cc1nccn1CCCN1CCC2(C1)CN(C)C(=O)O2 (stereo not given),–
Cc1cc(C)cc(Nc2nc(NCCN3CCOCC3)nc3c2cnn3-c2ccccc2)c1,–
CCS(=O)(=O)N1CCN(c2cc(-c3ccc(C)cc3)ncn2)CC1,–
O=C(NC1CC1)c1nc[nH]c1C(=O)NC1CCCCNC1=O (stereo not given),+
CCOc1ccc(S(=O)(=O)NCCn2c(-c3ccc(C)cc3)nc3cccnc32)cc1,+
CC(C)C(=O)Nc1nc2n(n1)C(c1ccccc1Cl)C=C(c1ccc(Cl)cc1)N2 (stereo not given),–
c1cncc(COC2CCCN(Cc3cccc(Cn4cccn4)c3)C2)c1 (stereo not given),–
CCC(=O)Nc1nc2n(n1)C(c1c(F)cccc1Cl)C=C(c1ccc(C)cc1)N2 (stereo not given),–

# Source: PubChem BioAssay (Corson Lab, School of Medicine, Indiana University)
